Laboratory results reported in PubChem BioAssay AID1347426 (Functional Genomics Laboratory (NCATS/FGL), 2020).
Screen size: about 31,000 sequences; about 1,400 (4.5%) were called active.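 The calls were made as follows: active = median seed-adjusted z-score above 1 or below -1; inactive = the rest.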 Only a selection was taken, and actives are over-represented in it overall.

assay: Novel Modifiers of Survival Motor Neuron (SMN) Protein: Gene Identification via Genome-wide siRNA Screen; conditions: HEK293T SMN2-luciferase reporter, siRNA knockdown, 72 h; actives lie on both sides;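 also: luminescence tracks full-length SMN protein made from the SMN2 reporter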
Procedure, shortened: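 Genome-wide siRNA screen (10418 genes, 3 siRNAs each, 1 pmol per well) by reverse transfection in HEK293T cells stably carrying an SMN2-luciferase reporter; luminescence after 72 hours, normalized to negative-control siRNA, log10-transformed, MAD-scored.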

| Sequence | median seed-adjusted z-score |
| --- | --- |
| CAUUCAAUCCGGACCAUUUTT against CYP2J2 | 0.00659 (inactive) |
| GCUCCGAAGUGUUUACAAUTT against DQX1 | -0.297 (inactive) |
| GAGUCGAGAAGAUAAUGGATT against RABGEF1 | 0.278 (inactive) |
| AGGAGAUUCUGAACAGGCUTT against GPR26 | -1.33 (active) |
| CAGCCCGUUUUGAAGGGUATT against CRIP3 | 1.7 (active) |
| GGAUUACAGGAGACCCAUATT against FUBP1 | -1.52 (active) |
| GCAUGUCUCUAAUAUUCCUTT against RBM9 | 0.895 (inactive) |
| AGAAAGUACUGCACAGAGATT against PCDH8 | -1.03 (active) |
| UCAUAUAGGCAAAAUUUAATT against POU3F2 | -0.179 (inactive) |
| GCUCCAACAUGGUCUACAATT against POLE | -1.55 (active) |
| GCUCAACUCUUAUUAGUCATT against ZNF485 | 0.445 (inactive) |
| GCCCAGAAGUUUAGGGAAATT against TAP1 | -0.506 (inactive) |
| CUGAUGCUCUGUAUCCCAATT against TNRC4 | 0.801 (inactive) |
| GUAUGAGUGUGACCGGGAATT against MRC2 | -1.34 (active) |
| CAGAGACUGUUAUCCAUUUTT against SLC25A36 | 0.134 (inactive) |
| GACUAUUCCCUGCACCACATT against ABHD9 | 0.486 (inactive) |
| AGGCAAACGUGUUCGUGCATT against IGFALS | 0.0888 (inactive) |
| GAACAAUCAUUGCAUCGGATT against CPB2 | -0.62 (inactive) |
| CGAAAACUGAUACACUUGATT against KSR2 | -0.371 (inactive) |
| CCAACGAUCUGGACCGUGUTT against MED16 | -0.6 (inactive) |
| GAUCGAUUCAUACCAUAUATT against MCM8 | 0.279 (inactive) |
| CAGUUGCAUUGGUUCCCAUTT against EZH1 | 0.268 (inactive) |

| Sequence | median seed-adjusted z-score |
| --- | --- |
| CAUGAACCCUUGGUAGAUATT against TBRG1 | -1.47 (active) |
| CCACAACGGACAGUCCAUATT against CYP17A1 | -1.39 (active) |
| GACCUACUCUAGUGACAGATT against TRERF1 | -0.0952 (inactive) |
| CGCCUGGUCUAUGAACUUUTT against SCARF1 | -0.324 (inactive) |
| GUGUGGAUCUGUGGACUCATT against CRB2 | 0 (inactive) |
| CGAAAGUCCUCACCAACAATT against TSHZ1 | 0.526 (inactive) |
| GAUCAAAUAUGACUUCCUATT against GPR103 | 0 (inactive) |
| GAGGAAUUGUUGAUAAAGATT against MAGI2 | -0.23 (inactive) |
| GCACUAUAUGAAUACGCAATT against AUP1 | 0.305 (inactive) |
| AGGCAUAUCUUGAAGAACATT against CIP29 | -1.18 (active) |
| GUCUUAGAAUGUGAACGUATT against CCNL1 | -1.26 (active) |
| GGGAGACGGUAGAAUCAGATT against ATP13A4 | -1.09 (active) |
| CCUAUGAUCCAACACCAUATT against GMPPA | 0.619 (inactive) |
| GGUUCAUACAGACUCUUAUTT against PJA2 | 0 (inactive) |
| CGAACCAUUUCAUCACGUATT against MARS2 | -0.00523 (inactive) |
| GUGAGACAGUUGACCGAGATT against SLC26A2 | -1.25 (active) |
| GCAUGUAAGAAUCCACAAUTT against ZNF187 | 0.419 (inactive) |
| GCAAUGUGGUCAAGACGGATT against INHBE | 0.172 (inactive) |
| GCAUGUAAUGAGUAUCACATT against MRS2 | 1.38 (active) |
| GAACCGCUACAAGAACAUUTT against PTPN6 | -0.515 (inactive) |
| CCUCAACUAUCAGAACAAUTT against KLF10 | 0.616 (inactive) |
| GGUCUAUACAGAGUCAAUATT against MRCL3 | -0.00909 (inactive) |

| Sequence | median seed-adjusted z-score |
| --- | --- |
| GGAAAGAGAUCUACCGCAATT against MYST1 | 0 (inactive) |
| CAGUCAAUGUUGUUCAGUUTT against GARS | 0.138 (inactive) |
| CAAUCACCGCUGUGGUAAATT against UCP1 | -0.0744 (inactive) |
| CGGCCUUCAUCGCAGUACATT against SLC7A5 | 0.00397 (inactive) |
| GCAAGAUUAGACAUACUGATT against PSMC6 | -0.578 (inactive) |
| GGUGAAUAUUUAUCGUCUATT against CHD1 | -1.03 (active) |
| GGCCGUCAGUAAUACAUCUTT against ZBTB33 | 0.164 (inactive) |
| AGACCACCUUCAUCCGACATT against EHD1 | -0.616 (inactive) |
| GUGCGGUAGCUACUUGUUUTT against RRAD | -0.267 (inactive) |
| GCACGAAGCUUUCCCUGGATT against KRT78 | 0.306 (inactive) |
| CUUCCGUUAUGAUACAGAATT against GABRA2 | -0.272 (inactive) |
| GCAGAAAGGUGUAACAUAATT against DDI2 | 1.27 (active) |
| GCACAAAUCUCAAUAUUCATT against GPSM3 | -0.641 (inactive) |
| ACAAGACUCUGGACAUUAATT against DHRS4 | 0.263 (inactive) |
| GGACAACAGUCGGUCGAAUTT against ANP32C | -0.421 (inactive) |
| CCUCAUUGAUAACACUAAATT against GBP2 | -0.263 (inactive) |
| GCAAACAAGUGAUAGUGAUTT against RBM11 | -0.0341 (inactive) |
| CUUCCUUCGUCUUCACCUATT against FOS | 0.343 (inactive) |
| CUCCAUUCCUGGUAUAGAATT against XRCC5 | -1.11 (active) |
| GGAUCAUGCUAAAAGGAGATT against SNRPE | -2.77 (active) |
| GAAUAUGCAUUGCUAACCATT against SV2C | 0.183 (inactive) |
| AGCCUGUGAUGACUACAGATT against MGP | -0.0854 (inactive) |

| Sequence | median seed-adjusted z-score |
| --- | --- |
| GGGCCGCUUUAGAAAGGUATT against SNX1 | 0.0261 (inactive) |
| GCUGAGGAGUCAGUGCAUGTT against TNFRSF18 | 0.154 (inactive) |
| GGAACCCUUUGAUCAAUUUTT against ADAMTS7 | 0.146 (inactive) |
| GCAAGACCUAUGAAACGAUTT against CADPS | 0.551 (inactive) |
| GACCCGGUAUAUGAACUCATT against UCP3 | 1.23 (active) |
| CCAUCUAUUCAGAGACGUATT against MUTYH | 0.024 (inactive) |
| GGCUGUACAUCGAUAGCUATT against PGM1 | 0.136 (inactive) |
| GCUUGUCUUUCAACCCGAUTT against PARP4 | -0.226 (inactive) |
| GUCAGUUGUUAGAACAUAATT against TRIM24 | -0.22 (inactive) |
| GGGACAUGGGAAUGCAAUATT against MSR1 | 0.0743 (inactive) |
| GCAGCAACAUUAUUGUCUUTT against CLDN17 | 0 (inactive) |
| GCCUUCACGUCUGAACAUATT against GAD2 | 0.0588 (inactive) |
| GCAGCUAUUUGUCUCCGAATT against USP43 | 0 (inactive) |
| GCCUUACUCUGAUCUGGUATT against IL1RAP | -0.23 (inactive) |
| GGACCACAGACAUAGUAGATT against NCOA5 | 0.947 (inactive) |
| GGAAGAAGGUAUUCCGUAUTT against CHD5 | -0.195 (inactive) |
| CAACUUGGACAAGACCUUATT against GYS1 | 0.874 (inactive) |
| CGUGGAUUCUUACGGAAGATT against CIT | -0.0585 (inactive) |
| GCAGAGUGCUUCCCAGUGATT against JRK | -0.624 (inactive) |
| GCCCUAAAGGAGAAAGUCATT against MAT2A | -1.9 (active) |
| GCAGUGAUCUAGUCUCUUUTT against GLRX | -0.0561 (inactive) |
| CCAUUUGGAUAUCAAAGUATT against ILF2 | -0.19 (inactive) |

| Sequence | median seed-adjusted z-score |
| --- | --- |
| GAACCUACAUCAUCAGUAUTT against GJA1 | 0.348 (inactive) |
| GCAUGUUAUUGAAUUAUCATT against TM9SF2 | 1.09 (active) |
| GCUUUAUAAGUGUAGCGAATT against ZNF749 | 0.911 (inactive) |
| GCCUCAGAAUUUAAUCAAATT against ALB | -0.153 (inactive) |
| GUAGCACAGAGGAUUAAAATT against TTC33 | 0.104 (inactive) |
| GAAUCAACUUUGCCGUGUUTT against SHMT2 | -0.0453 (inactive) |
| CGGUUAGAUUUGGACAGUATT against ARHGAP9 | 0 (inactive) |
| GCGCAGCCUUUAGAGGAUATT against UBE2J1 | -1.2 (active) |
| CAACUUGCCUUGUUAACCATT against ZDHHC2 | 0.133 (inactive) |
| GAUACAGUCUACGCAGUUATT against ATPAF1 | 0.393 (inactive) |
| CGAACGAAGAAGAGCCGAATT against NFATC2 | 0.183 (inactive) |
| GUGGUGCAGUUUUUCGUAATT against THOC2 | -1.22 (active) |
| UAGCUUCGGUGAUCAAGAATT against ANXA9 | 0.055 (inactive) |
| GCGCAUCUAUCAACCCAAUTT against MLNR | -0.038 (inactive) |
| GCUUUAACGUGUCUGUGCATT against SLC25A5 | -0.0501 (inactive) |
| CUUCAUCUUUUACACCAUUTT against SLC35B2 | -0.313 (inactive) |
| GACCGUUCACUGUACAACATT against FUT9 | 0.0444 (inactive) |
| GGCUUUUGCCCUAUCCAUUTT against WNK4 | 0.385 (inactive) |
| GGUUCUGACAGACAAUGGATT against DPT | 0.073 (inactive) |
| GCUACUUACAGGUACCGUATT against PDCD11 | -0.335 (inactive) |
